# Assay results published in the supplement of paper PMC9801561.
# ± gives the standard deviation of the averaged measurements.
# Columns and labels:
# [1] = system: Escherichia coli Nissle 1917; test: area under OmniLog respiration curve over 48 h (OmniLog units x h); higher = more growth / nutrient utilisation; extreme values may be limits of the assay; conditions: incubation: 48 h, 37 °C
# [2] = system: Escherichia coli Nissle 1917; test: DuctApe activity index of respiration/growth curve (0 no growth to 9 maximum) (index 0-9); higher = more growth / nutrient utilisation, active = 3 or more; extreme values may be limits of the assay; conditions: incubation: 48 h, 37 °C
# [3] = nutrient role: sole phosphorus source (pyruvate carbon)
# [4] = nutrient role: sole sulfur source (pyruvate carbon)
# [5] = nutrient role: sole nitrogen source (pyruvate carbon)
# [6] = nutrient role: C-Source, carbohydrate
# [7] = nutrient role: C-Source, carboxylic acid
# [8] = nutrient role: C-Source, amino acid
# 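Wherever DuctApe activity index of respiration/growth curve (0 no growth to 9 maximum) is given: biolog PM4 phosphorus and sulfur plates, tetrazolium violet dye reduction read in the OmniLog every 15 min, kinetic curves scored by DuctApe, each plate run in triplicate.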
smiles,measurement,setting,value
O=P(O)(O)CP(=O)(O)O [Methylene Diphosphonic acid],area under OmniLog respiration curve,[1]; [3],618 ± 470
same,DuctApe activity index,[2]; [3],0.667 (inactive)
NC(=O)CCCCC1CCSS1 (racemic) [DL-Lipoamide],area under OmniLog respiration curve,[1]; [4],561 ± 220
same,DuctApe activity index,[2]; [4],1 (inactive)
NC(=O)C[C@@H](N)C(=O)O [D-Asparagine],area under OmniLog respiration curve,[1]; [5],1420 ± 780
same,DuctApe activity index,[2]; [5],2.33 (inactive)
OC[C@H]1O[C@H](OC[C@H]2O[C@H](OC[C@H]3O[C@H](O[C@]4(CO)O[C@H](CO)[C@@H](O)[C@@H]4O)[C@H](O)[C@@H](O)[C@@H]3O)[C@H](O)[C@@H](O)[C@H]2O)[C@H](O)[C@@H](O)[C@H]1O [Stachyose],area under OmniLog respiration curve,[1]; [6],433 ± 380
same,DuctApe activity index,[2]; [6],1.33 (inactive)
Nc1ccn([C@@H]2O[C@H](CO)[C@@H](OP(=O)(O)O)[C@H]2O)c(=O)n1 [Cytidine 3`-Monophosphate],area under OmniLog respiration curve,[1]; [3],4.72
same,DuctApe activity index,[2]; [3],0 (inactive)
N[C@@H](Cc1ccc(OP(=O)(O)O)cc1)C(=O)O [O-Phospho-L-Tyrosine],area under OmniLog respiration curve,[1]; [3],8920 ± 320
same,DuctApe activity index,[2]; [3],8.67 (active)
C[C@H](N)C(=O)N[C@@H](CCC(N)=O)C(=O)O,area under OmniLog respiration curve,[1]; [5],8550 ± 1600
same,DuctApe activity index,[2]; [5],8 (active)
CO[C@@H]1O[C@H](C(=O)O)[C@@H](O)[C@H](O)[C@H]1O [b-Methyl-D-Glucuronic acid],area under OmniLog respiration curve,[1]; [7],6620 ± 580
same,DuctApe activity index,[2]; [7],7.33 (active)
O=C(O)[C@@H]1C[C@@H](O)CN1 [Hydroxy-L-Proline],area under OmniLog respiration curve,[1]; [8],94.1 ± 78
same,DuctApe activity index,[2]; [8],0 (inactive)
NCC(=O)N[C@@H](CCC(N)=O)C(=O)O,area under OmniLog respiration curve,[1]; [5],8900 ± 1400
same,DuctApe activity index,[2]; [5],8.67 (active)
N[C@@H](Cc1c[nH]c2ccccc12)C(=O)O [L-Tryptophan],area under OmniLog respiration curve,[1]; [5],3670 ± 1500
same,DuctApe activity index,[2]; [5],4.67 (active)
